Mtb UGM inh = M. tuberculosis UGM enzyme inhibitors, primary screen, biochemical, fluorescence polarization, single point | AID 504406, 2011 | purified UGM, fluorescence polarization probe displacement | UDP-galactopyranose mutase (Mycobacterium tuberculosis (strain ATCC 25618 / H37Rv)), … | 0.06% of 320,000 active | inhibition, % at 10 µM; in the data active = inhibition above about 10%, passing the limit was not always enough; inconclusive = no clear call, values can overlap the other calls
Mtb hypoxia rep = PubChem AID 1159583 | fluorescence inhibition, % (test concentration not listed) | M. tuberculosis hypoxia-regulated fluorescent reporter, fluorescence | 0.1% of 300,000 active; in the data active = fluorescence inhibition mostly above about 23%, no sharp cut-off; inactive = mostly below about 17%
RecA splice inh = Mtb RecA intein splicing inhibitors, primary screen, biochemical, fluorescence, HTS; Protein RecA (Mycobacterium tuberculosis (strain ATCC 25618 / H37Rv)), P9WHJ3; cell-free RecA intein splicing; inhibition, % (no concentration beside the values); 0.75% of 290,000 active; in the data active = inhibition above about 30%; inconclusive = no clear call, values can overlap the other calls;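 note: 0% = vehicle wells and 100% = reference inhibitor control wells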
Target sequence (P9WHJ3 whole entry, looked up, canonical isoform): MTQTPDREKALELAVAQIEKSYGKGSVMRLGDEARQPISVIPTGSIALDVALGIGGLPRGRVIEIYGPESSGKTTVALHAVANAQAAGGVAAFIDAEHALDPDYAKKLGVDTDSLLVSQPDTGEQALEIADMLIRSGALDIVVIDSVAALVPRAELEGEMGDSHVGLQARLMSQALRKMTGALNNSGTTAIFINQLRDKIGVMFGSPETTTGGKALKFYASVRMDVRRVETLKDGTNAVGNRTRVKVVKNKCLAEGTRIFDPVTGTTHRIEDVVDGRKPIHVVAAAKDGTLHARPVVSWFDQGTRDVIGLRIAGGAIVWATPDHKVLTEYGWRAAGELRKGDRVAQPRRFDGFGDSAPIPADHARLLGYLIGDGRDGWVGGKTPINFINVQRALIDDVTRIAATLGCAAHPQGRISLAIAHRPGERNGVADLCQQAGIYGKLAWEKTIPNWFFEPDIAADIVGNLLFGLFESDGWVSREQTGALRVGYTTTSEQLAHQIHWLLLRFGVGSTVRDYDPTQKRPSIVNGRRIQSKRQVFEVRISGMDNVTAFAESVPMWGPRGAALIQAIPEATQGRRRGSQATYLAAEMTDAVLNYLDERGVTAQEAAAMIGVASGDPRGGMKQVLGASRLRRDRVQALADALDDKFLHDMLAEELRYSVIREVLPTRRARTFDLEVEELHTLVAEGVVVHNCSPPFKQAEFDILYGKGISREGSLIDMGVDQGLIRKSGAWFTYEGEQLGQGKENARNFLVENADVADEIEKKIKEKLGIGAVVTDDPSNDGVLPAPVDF
FadD28 FP inh = inhibitors of FadD28 bisubstrate probe binding, primary screen, biochemical, fluorescence polarization, single point; Mycobacterium tuberculosis FadD28 fatty-acid-AMP ligase; inhibition, % at 12.5 µM; 0.22% of 360,000 active; in the data active = inhibition above about 8.5%, passing the limit was not always enough; inconclusive = no clear call, values can overlap the other calls
Rv3671c inh = Rv3671c serine protease inhibitors, primary screen, biochemical, fluorescence polarization, M. tuberculosis H37Rv; P9WHR9; inhibition, % at 5.96 µM; 0.048% of 320,000 active; in the data active = inhibition above about 38%;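 note: extracellular domain of Rv3671c used as enzyme; 0% = enzyme with DMSO and 100% = no enzyme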
Numbers without * were called inactive; ? = inconclusive; nt = no result shown. Most compounds without a hit are left out; they make up all but 0.92% or so of the library.

SMILES	Mtb UGM inh	Mtb hypoxia rep	RecA splice inh	FadD28 FP inh	Rv3671c inh
C#CCOCCOCCOCCNc1nc(N2CCOCC2)nc(N2CCN(C(=O)C(CCCCN)n3cc(C(N)CO)nn3)CC2)n1 (stereo not given)	nt	4.9	nt	nt	nt
CCOC1OC(C(=O)Nc2ccccc2)=CC(c2csc3ccccc23)C1CCCO (stereo not given)	nt	-4.1	nt	nt	nt
N#C/C(=C\c1cccc(NC(=O)c2ccccc2Cl)c1)C(=O)NCCc1ccccc1	-1.9	12.1	35.9*	-5.0	-16.8
COc1ccc(OC(=O)c2ccncc2)cc1	2.8	-1.4	-2.7	-0.2	-4.1
CC(C)C[C@H](N)c1nnc(S(=O)(=O)Cc2ccc(F)cc2)o1	-1.3	nt	33.6*	-4.3	-0.5
Cc1cccc(N2CC(C(=O)OCC(=O)c3ccc(OC(=O)c4cccs4)cc3)CC2=O)c1C (stereo not given)	-0.4	5.1	35.7*	0.9	-4.0
COc1cccc(C2C3=C(CCCC3=O)Nc3[nH]n(-c4ccccc4)c(=O)c32)c1 (stereo not given)	-1.0	11.0	0.2	-2.6	-1.2
COc1ccc(NC(=O)CC(=O)Nc2ccc(OC)cc2OC)c(OC)c1	-2.5	1.9	1.7	-2.7	-2.0
CC(=O)Nc1ccc(S(=O)(=O)Nc2nc3ccccc3nc2Nc2ccc(O)c(C(=O)O)c2)cc1	-0.6	8.1	-2.2	13.2*	5.5
CCOc1ccc(NS(=O)(=O)c2ccc(Cl)c(N=Nc3c(O)[nH]c(=S)[nH]c3=O)c2)cc1Br	nt	nt	nt	14.7*	nt
O=c1c(O)c(-c2cc(O)c(O)c(O)c2)oc2cc(O)cc(O)c12	-2.2	nt	nt	13.5*	-38.9
C=CCC(CC(=O)NC(CO)Cc1ccccc1)C(=O)NCC(OC(=O)C(CC=C)Cc1ccc(F)cc1)c1ccccc1 (stereo not given)	nt	6.3	nt	nt	nt
CN=c1scc(-c2ccc(F)cc2)n1/N=C/c1ccc(O)c(O)c1	nt	nt	nt	37.1*	nt
N#CC(=Cc1ccc(Cl)cc1)c1n[nH]c(Cn2cncn2)n1	nt	-4.2	nt	nt	nt
CCCCCCCCCCCCCCCC(=O)OC(CC(=O)O)C[N+](C)(C)C (stereo not given)	nt	1.3	nt	17.3*	-5.3
CC1=NN(c2ccccc2)C(=O)/C1=C/c1c(O)n(-c2ccc(F)cc2)[nH]c1=O	4.1	2.7	19.0	18.5*	19.7
CCCCCn1c(=O)c(C(=O)Nc2ccccc2S(N)(=O)=O)c(O)c2ccccc21	64.6*	0.1	-3.3	-1.4	-4.8
Cc1nn(-c2ccccc2Cl)c(Cl)c1/C=N/Nc1cccc(C(=O)O)c1	-1.4	nt	0.9	15.9*	7.1
Clc1cccc(Cl)c1Cn1nnc(N2CCCC2)n1	0.6	35.5*	-1.7	-2.5	-0.5
O=C1c2c(O)cc(O)cc2O[C@H](c2ccc(O)c(O)c2)[C@H]1O	-2.8	nt	-8.0	-0.7	-2.7
O=C(NN=Cc1ccnc2ccccc12)c1ccccc1O	nt	2.2	nt	nt	nt
COC(=O)C1CCC(C)C(c2ccc(C)cc2)N1C(=O)c1ccc(C=NOC(C)c2cn(C(CO)Cc3ccccc3)nn2)cc1 (stereo not given)	nt	-1.7	nt	nt	nt
CC(=O)Nc1ccc(C=NNc2ccc(S(=O)(=O)Nc3ccccc3C(=O)O)cc2[N+](=O)[O-])cc1	0.9	14.5	nt	27.5*	26.1
CCN(CC)c1ccc2cc(S(=O)(=O)c3ccc(Cl)cc3)c(=O)oc2c1	19.9*	nt	nt	-0.1	-6.6
CC1CCN(C2=NC(=O)C(=Cc3cn(-c4ccccc4)nc3-c3cccc(S(=O)(=O)N(C)C)c3)S2)CC1	nt	3.6	nt	nt	nt
SMILES	Mtb UGM inh	Mtb hypoxia rep	RecA splice inh	FadD28 FP inh	Rv3671c inh
CN=C(Nc1cc(C)nn1CCC#N)c1ccccc1	-1.0	3.5	0.9	0.5	7.0
Cc1sc(-n2c(C)cc(/C=C3\SC(=S)NC3=O)c2C)c(C#N)c1C	-1.7	-3.3	2.4	16.9*	-10.2
CCOC(=O)N1C2=NC(C(=O)OC)=C(C(=O)OC)C3N(Cc4ccccc4)c4ccccc4[C@]23CC1C(=O)OC (stereo not given in full)	nt	-12.6	nt	nt	nt
COc1cc(/C=C/C(=O)c2ccc(NS(=O)(=O)c3ccc(C)cc3)cc2)cc(OC)c1O	0.6	-17.8	-4.3	-1.4	23.0
CCN(CC)c1ccc(/C=C2/C(=O)N(c3ccc([N+](=O)[O-])cc3)N=C2N2CCOCC2)cc1	-2.9	nt	-6.8	nt	-1.8
CCC(CC)NC(=O)CON=Cc1ccc(Cl)cc1Cl	nt	8.1	nt	nt	nt
O=S(=O)(Nc1nc(-c2sccc2Cl)cs1)c1cc(Cl)ccc1Cl	-0.1	9.1	27.4	23.6*	-8.1
NC(=O)C1=CC(c2ccc(Br)cc2)CC(OCc2ccc(CO)cc2)O1 (stereo not given)	nt	2.6	nt	nt	nt
